Experimental data: the supplement of paper PMC3334620
The full ranking holds about 33,000 sequences; the median of “E-score (-0.5 to 0.5)” is about -0.036, and the highest 2% start at about 0.37. This is one part of a sample in which the highest values are shown more often than they occur.

Target: T1, Yer064c (UniProt P40041)
T1 sequence: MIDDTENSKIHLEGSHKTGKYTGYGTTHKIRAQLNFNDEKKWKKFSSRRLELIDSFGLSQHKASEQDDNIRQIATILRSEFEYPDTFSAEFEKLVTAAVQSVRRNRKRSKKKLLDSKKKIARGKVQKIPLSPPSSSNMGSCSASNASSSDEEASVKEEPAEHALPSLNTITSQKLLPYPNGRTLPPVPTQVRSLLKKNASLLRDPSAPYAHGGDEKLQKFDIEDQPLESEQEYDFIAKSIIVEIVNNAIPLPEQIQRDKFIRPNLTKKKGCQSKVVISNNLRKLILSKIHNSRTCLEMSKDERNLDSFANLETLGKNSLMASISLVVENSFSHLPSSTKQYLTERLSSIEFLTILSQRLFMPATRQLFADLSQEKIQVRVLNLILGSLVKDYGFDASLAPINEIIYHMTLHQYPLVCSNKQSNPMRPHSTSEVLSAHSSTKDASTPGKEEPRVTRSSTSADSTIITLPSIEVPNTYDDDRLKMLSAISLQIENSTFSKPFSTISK
Assay: PBM E-score (8-mer binding enrichment) (E-score (-0.5 to 0.5)); higher = stronger / more preferred TF binding
Details: protein concentration: 200 nM; construct: GST-full length
Summary of the method: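 Bound GST-tagged yeast transcription factors, applied at about 100-200 nM to double-stranded universal all-10-mer Agilent arrays, were detected with fluorescent anti-GST. Scans were normalised with masliner. A modified Wilcoxon-Mann-Whitney statistic, the E-score, was assigned to each ungapped eight-base word pooled with its reverse complement by the Universal PBM Analysis Suite.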

Sequence	PBM E-score
AACAGTCA	0.384
ACGTCTAA	0.0568
AAAACTCT	-0.168
ACAACTGC	-0.0478
ATGAGTAA	0.386
AGAGTCCA	0.262
TCTCATCA	0.115
AAATGAGC	0.058
ACCTTCGA	0.00431
TACTGATA	0.0643
GGTCACTA	-0.234
AGGACTCC	0.335
AATGCACA	-0.0113
CACGCAAG	-0.11
ACCTTGAA	0.0165
AGTCATGG	0.479
AGTCACTA	0.469
GAGTCAGC	0.48
ATTCAGCG	-0.0722
CACGTGAG	0.0942
AAACTAAG	0.175
ACTCATTC	0.394

Sequence	PBM E-score
TAATGCTA	0.15
AATTTTGT	0.161
GACGTTCA	-0.12
ATACTCAC	0.312
GACAGTCC	0.0581
CATTAATC	0.271
GGGCGGCA	-0.406
ATTCATGC	0.137
CTTCTGTA	-0.0492
CCTCACCG	-0.033
CCTAATCA	0.376
AGTCTCCC	0.382
GCGACCCC	-0.237
ACTCTTCG	0.213
AATCGTAT	0.118
CACCGCAA	-0.0119
ATATCATA	0.00064
CGTCACCC	-0.258
ACGCGACT	0.376
AATATCCG	-0.0742
GCCCCGGA	-0.22
GATTCAAC	0.385

Sequence	PBM E-score
GGAGATCC	-0.237
CGGTCACC	-0.0952
CCTGCCAG	-0.212
AGTGACGA	0.218
GGCATACA	-0.226
AAGTCCTA	0.186
CCGCCAAG	-0.149
CATAGGGG	-0.149
GTAGAGCA	-0.0431
CTTTCAAA	0.0256
TGCATTAA	0.0992
GGGTAAAC	0.0204
CCTAGTCG	0.263
AGGTAGGG	-0.121
GCCCTTAA	-0.185
ACCCATAT	0.216
CAATAGTG	0.0438
ATGACTGC	0.467
TACCGCCA	-0.125
AAATAGTC	0.382
AGTCACCG	0.476
CACGACGA	0.044

Sequence	PBM E-score
AGTTCCAC	-0.0556
GTCACCAC	0.29
ATAAAGAC	0.196
ACCGCTCT	-0.114
ACACGACT	0.408
GTGTGCGA	0.0296
AAGGTACG	-0.094
TAGCCACA	0.14
ATATCCAC	-0.0172
ACATCACA	-0.0462
CAGAATCA	0.349
CTATAGTC	0.37
CCCAGTCA	0.316
AACATTAA	-0.00496
ATGGCTCA	0.422
GACTCCAC	0.37
CATGAGTA	0.341
AACGAGTC	0.42
AGTCCAGG	0.0238
TCTAGACA	0.128
ATGTAAGC	-0.0792
